{
  "source": "PubChem BioAssay (NCATS)",
  "note": "Records with an inconclusive call do not appear. A call without a number means that no potency is given here. Calls of active or inactive are those of the source. The call rests on the fitted dose curve; in most records, active means well fitted inhibition curve with a large enough effect; inconclusive means small, poorly fitted or top-dose-only effect; inactive means no such curve, though single readings can be large or run the other way.",
  "data": [
    {"assay": "qHTS assay for measurement of the activity of small molecule inhibitors on Zika virus induced Caspase-3 activity in human iPSC derived neural progenitor cells (hNPCs) (AID 1224857); further: nearly all actives have a fitted effect of over 65% in size", "conditions": "hNPCs ZIKV-induced caspase-3/7, Caspase-Glo luminescence, 6 h; series mostly up to 45.7 µM", "how_it_was_run": "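Zika virus (2 FFU/cell) infection of human iPSC-derived NPCs, 6 h, following 1 h compound preincubation. Read-out: Caspase-Glo 3/7 luminescence.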", "values": [
      {"smiles": "C[N+](C)(C)CCOP(=O)(O)OP(=O)([O-])OC[C@H]1O[C@@H](n2ccc(N)nc2=O)[C@H](O)C1O", "note": "(stereo not given in full)", "Potency": "inactive"},
      {"smiles": "Brc1c(Br)c(Br)c2n[nH]nc2c1Br", "Potency": "inactive"},
      {"smiles": "NO", "Potency": "inactive"},
      {"smiles": "CC12C(=O)OC(=O)C1(C)C1CCC2O1", "note": "(stereo not given)", "Potency": "inactive"},
      {"smiles": "CNC(=O)[C@H]1O[C@@H](n2cnc3c(NCc4cccc(I)c4)ncnc32)[C@H](O)C1O", "note": "(stereo not given in full)", "Potency": "inactive"},
      {"smiles": "CCCCCCCCCCCCCCCCCC(=O)OC(CC(=O)O)C[N+](C)(C)C", "note": "(stereo not given)", "Potency": "inactive"},
      {"smiles": "CN1CCc2ccccc2Cc2[nH]c3ccccc3c2CC1", "Potency": "inactive"},
      {"smiles": "COc1cc(OC)c(/C=C2/C(=O)Nc3ccccc32)c(OC)c1", "Potency": "inactive"},
      {"smiles": "COc1cc(OC)cc(-c2cc3cnc(N)nc3nc2NC(=O)NC(C)(C)C)c1", "Potency": "inactive"},
      {"smiles": "COc1ccccc1CN[C@@H]1CCCN[C@@H]1c1ccccc1", "Potency": "inactive"},
      {"smiles": "O=C(O)Cc1cccc(-c2cc(CCCCCCc3ccc(O[C@H]4O[C@H](CO)[C@@H](O)[C@H](O)[C@@H]4O)c(-c4cccc(CC(=O)O)c4)c3)ccc2O[C@H]2O[C@H](CO)[C@@H](O)[C@H](O)[C@@H]2O)c1", "activity change, negative = inhibition": "14.4% [at 0.568 µM] (inactive)"},
      {"smiles": "O=C(/C=C/c1ccc(O)c(O)c1)OCCc1ccccc1", "Potency": "inactive"},
      {"smiles": "O=[N+]([O-])c1ccc(CNc2nc(NCc3cccc(C(F)(F)F)c3)nc3nc[nH]c23)cc1", "Potency": "inactive"},
      {"smiles": "CC[C@@H](C)[C@H]1O[C@]2(CC[C@@H]1C)C[C@@H]1C[C@@H](C/C=C(\\C)[C@@H](O[C@H]3C[C@H](OC)[C@@H](O[C@H]4C[C@H](OC)[C@@H](O)[C@H](C)O4)[C@H](C)O3)[C@@H](C)/C=C/C=C3\\CO[C@@H]4[C@H](O)C(C)=C[C@@H](C(=O)O1)[C@]34O)O2", "Potency": "inactive"},
      {"smiles": "O=C(Nc1ccncc1)c1cc([N+](=O)[O-])ccc1Cl", "Potency": "inactive"}
    ]}
  ]
}
